These results are taken from PubChem BioAssay (NCATS).

Results filed as inconclusive are left out. A number with no mark means an inactive call. Active and inactive are the calls of the source. The call rests on the fitted dose curve; in most records, active means well fitted inhibition curve with a large enough effect; inconclusive means small, poorly fitted or top-dose-only effect; inactive means no such curve, though single readings can be large or run the other way.
On the % scale 0 is the no-effect control and ±100 the full control effect; potency means the concentration at half of the fitted maximal effect.

This experiment is described as follows: qHTS for Inhibitors of the Aldehyde Dehydrogenase Family (ALDH1A2, ALDH1A3, ALDH2, ALDH3A1) (AID 2061307). Further: nearly all actives have a fitted effect of over 50% in size. On Potency: test system not described further here. Conditions: ALDH inhibition qHTS; series mostly up to 50.3 µM; activity change, negative = inhibition: at the top concentration. A general note: qHTS replaces the single test concentration by a dilution series.
Take `O=C(NCc1ccc(F)cc1)c1nc(-c2ccc(F)cc2)c2ccccn12`: the “activity change, negative = inhibition” value was -62.5% [at 34.4 µM].

As to `Cc1c2c(=O)n(-c3ccccc3)[nH]c2cc(=O)n1Cc1ccco1`, the Potency was 22.5 µM (active).

With `N#CCc1c(Cc2ccc(S(N)(=O)=O)cc2)c(-c2ccccc2)nn1-c1nc(C(=O)O)cs1`, the “activity change, negative = inhibition” value is -25.6%. Still for that read-out and setting: the result for `Cc1ccc(OCCCn2c(CCN)nc3ccccc32)cc1` reads 31.3%; that for `O=C([C@@H](NS(=O)(=O)c1ccc2[nH]c(=O)ccc2c1)c1ccccc1)N(Cc1ccco1)Cc1cccs1`, 7.55%.

Turning to `O=C1NC(c2ccc(N3CCOCC3)cc2)(c2ccsc2)CC(O)=C1Sc1ccccc1Cl` (stereo not drawn), the “activity change, negative = inhibition” value was -25.9%. Same read-out and setting: the result for `O=C(O)c1csc(-n2nc(C(F)(F)F)cc2-c2ccc(Cl)cc2)n1` reads -9.54%; that for `N#Cc1nc(-c2ccc(F)cc2)oc1N1CCN(C(=O)c2ccccc2F)CC1`, -11.8%.
